Rows were chosen to be rich in hits. Some 5.3% of all compounds tested hit in one or more screens of this group.
PfM18AAP inh = PfM18AAP enzyme inhibition; recombinant PfM18AAP, H-Glu-NHMec fluorogenic cleavage; inhibition, % at 7.35 µM; 290,000 compounds, 1.2% hits;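 active = inhibition above the campaign mean inhibition over all tested compounds plus 3 SD, cut at about 28% in these data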
SUMO Mot1 rescue = blocks SUMOylation pathway, rescuing yeast Mot1-301 growth | S. cerevisiae Mot1-301 growth rescue, ATP luminescence, 38.5C; percent above DMSO median, 100 means doubled | growth rescue, % at 18.8 µM | 320,000 compounds, 1% hits;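 active = every valid replicate shows activation above 250% relative to neutral control wells; inactive = the rest, any valid replicate at or below 250%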
ALR inh = human ALR oxidase inhibition via reduced H2O2; P55789; purified ALR, DTT oxidation, H2O2 HRP-luminol luminescence; inhibition, % (concentration not given with the values); 290,000 compounds, 3.8% hits;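 active = mean replicate inhibition above about 79%, with every replicate also reaching it, limit read from the data; inconclusive = only one of the two criteria met; inactive = mean below limit and not every replicate reaching it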
Target sequence (P55789 whole entry, looked up): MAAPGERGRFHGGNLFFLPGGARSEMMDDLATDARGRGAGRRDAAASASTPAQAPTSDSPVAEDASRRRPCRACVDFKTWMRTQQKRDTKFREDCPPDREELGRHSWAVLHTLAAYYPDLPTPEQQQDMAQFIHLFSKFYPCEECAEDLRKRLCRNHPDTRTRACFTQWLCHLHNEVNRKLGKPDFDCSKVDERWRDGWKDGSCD
HIF activator = HIF pathway transcriptional activation; U2OS HRE-luciferase reporter, luminescence; normalized: DMSO 0%, desferrioxamine 100%; activation, % at 7.5 µM (by protocol); 300,000 compounds, 0.32% hits; AID 1910;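 active = mean activation of at least 10% of the iron chelator positive control signal, with at least half of replicates also reaching 10%; inconclusive = mean and replicate majority disagree about reaching 10%; inactive = mean and most replicates under 10%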
Hits are given with their value; . = inactive; ? = inconclusive; / = no result given.

SMILES	PfM18AAP inh	SUMO Mot1 rescue	ALR inh	HIF activator
C/C(=N\Nc1ccccn1)c1cccs1	.	/	99	.
COC(=O)C1C(O)=C(C=Nc2ccccc2)C(=O)CC1(C)C (configuration not stated)	.	.	100	.
Cn1c(=O)c2c(ncn2CC(=O)OCc2ccccc2)n(C)c1=O	.	.	.	.
CC(CCN1CCN(c2ccc(F)cc2)CC1)c1ccccc1 (configuration not stated)	.	.	.	.
N#CC1=C(SCC(=O)Nc2ccc(C(=O)O)cc2)NC(=O)CC1c1ccco1 (configuration not stated)	.	.	98	.
Cc1cc(C)c(NC(=O)C2CCCO2)c(C)c1NC(=O)C1CCCO1 (configuration not stated)	.	.	.	.
O=C(CN(Cc1ccco1)C(=O)CNS(=O)(=O)c1ccc(F)cc1)NCc1ccccc1	.	298	.	.
O=C(N/N=C\c1cc(Cl)ccc1O)c1ccc(S(=O)(=O)N2CCCCC2)cc1	.	.	.	44.5
CCn1c(N)c(C(=O)NCc2cccnc2)sc1=S	.	.	99	.
O=C(Nc1ccc2snnc2c1)N1CCN(c2ccccc2)CC1	.	.	98.7	.
Cc1ccc(Nc2c(-c3ccccn3)nc3ccc(C)cn23)cc1	.	.	.	122
CC(=O)Nc1ccccc1C(=O)C(=O)Nc1ccc(C(=O)N2CCOCC2)cc1	.	.	/	.
CC(C)C(NC(=O)CSCc1ccc([N+](=O)[O-])cc1)C(C)C	.	.	98	.
Cc1cc2nc(-c3ccc(SCC(=O)N4CCOCC4)nc3)[nH]c2cc1C	.	.	?	.
Cn1c(CNc2ccc(F)cc2)nc2ccccc21	.	.	85	.
CCN(C(=S)NC(=O)CCc1ccccc1)c1ccccc1	.	.	77	.
Cc1cc(Nc2ccc(N3CCC(C)CC3)cc2)n2ncnc2n1	.	.	90	.
Cc1oc(-c2ccc(Cl)cc2)nc1CS(=O)CC(=O)NC(C)c1ccccc1 (configuration not stated)	.	.	98	.
Cc1ccccc1C(=O)N1CCN(c2ccc(NC(=O)c3ccc4c(c3)OCCO4)cc2)CC1	.	.	.	.
Nc1ccc(S(N)(=O)=O)cc1	/	.	.	.
O=c1c2ccccc2c(/C=N/NS(=O)(=O)c2ccccc2)c(O)n1-c1ccccn1	.	.	98.1	.
CCN(c1ccccc1C)S(=O)(=O)c1cc2c3c(c1)CCC(=O)N3CCC2	.	.	.	.
C=CCn1c(CCNC(=O)c2cccs2)nnc1SCC(=O)c1ccc(Cl)cc1	.	/	/	.
Cc1c(C(=O)NCc2cccnc2)sc2nc(-c3ccccc3)cn12	.	.	90	.
O=C1CSC2=NCN(c3ccc4c(c3)OCO4)CN12	.	.	.	.
SMILES	PfM18AAP inh	SUMO Mot1 rescue	ALR inh	HIF activator
O=C(CCc1ccccc1)NNC(=S)NCCc1ccccc1	.	.	.	.
COc1ccc([N+](=O)[O-])cc1NC(=O)CSc1nc(C)cc(C)n1	30	.	/	.
COc1ccc(Cl)cc1N(CC(=O)NCCSc1ccccn1)S(=O)(=O)c1ccccc1	.	.	.	.
Cc1n[nH]c(=S)n1-c1ccc(Cl)cc1	.	.	89	.
CC(=O)Oc1ccc(N2C(=O)C3C(C2=O)C2(C)C=CC3(C)O2)cc1 (configuration not stated)	/	.	.	/
COc1ccc2c(c1)CCc1sc(NC(=O)c3ccco3)nc1-2	.	.	.	.
O=C(O)C12C[C@H]3C[C@@H](C1)CC(n1ncc(N4CCN(c5ccccc5)CC4)c(Cl)c1=O)(C3)C2	.	.	98	.
CCOC(=O)N1CCN(C(=O)CCC2CCCC2)CC1	.	.	.	.
COc1ccc(CCN2C(=O)CC(Nc3ccc(N4CCOCC4)cc3)C2=O)cc1OC (configuration not stated)	.	.	98.7	.
CC1CC(C)CN(C(=O)CCCn2c(=S)[nH]c3ccccc3c2=O)C1 (configuration not stated)	.	.	96	.
CCN1/C(=C\C=C(C(C)=O)C(C)=O)Sc2ccccc21	.	.	99	.
Cn1ccnc1SCC(=O)Nc1cc(C(F)(F)F)ccc1N1CCOCC1	.	.	.	.
Cc1cc(=O)[nH]c(SCC(=O)Nc2ccc3c(c2)CCC3)c1C#N	/	.	.	/
COc1cccc(-c2cc(C(=O)NN3CCOCC3)c3ccccc3n2)c1	.	.	.	.
COC(=O)/C=C/c1c(C)[nH]c(=O)[nH]c1=O	.	.	.	.
O=C(NC1(N2CCOCC2)CC1)c1ccc(Cl)cc1	.	.	.	.
COc1ccc(NC(=S)Nc2ncccc2C)c(OC)c1	.	.	99	/
COc1cc(/C=N/N2CCCCC2)cc(OC)c1O	.	.	99	.
O=C(CCSc1ccc(Cl)cc1)NCc1ccccn1	.	.	.	.
CCCNC(=O)c1ccccc1NC(=O)c1ccc(CSc2ccccc2)cc1	.	358	.	.
COc1ccc(S(=O)(=O)N2CCOCC2)cc1NC(=O)CCc1nc2ccccc2c(=O)[nH]1	.	.	.	.
Cc1ccc(-c2nc(CSCC(=O)NCC3CCCO3)c(C)o2)cc1 (configuration not stated)	.	.	94.7	.
CN(C)S(=O)(=O)c1cc(NC(=O)COC(=O)c2nc(Cl)ccc2Cl)ccc1Cl	/	.	.	/
Cc1cc(NC(=O)CN2C(=O)NC3(CCC(C)CC3)C2=O)no1 (configuration not stated)	.	.	.	.
COc1cc(NC(=O)C2CCN(S(=O)(=O)c3ccc4[nH]c(=O)oc4c3)CC2)cc(OC)c1	.	.	.	.
SMILES	PfM18AAP inh	SUMO Mot1 rescue	ALR inh	HIF activator
C=CCN(CC=C)S(=O)(=O)c1ccc(C(=O)Nc2nnc(COC)o2)cc1	.	.	?	.
O=C(COC(=O)CSCC(=O)N1CCCCC1)Nc1ccc(Cl)cc1	.	338.1	88.9	.
O=C(CSc1nncc(=O)[nH]1)Nc1cccc([N+](=O)[O-])c1	.	.	100	.
Cc1cc(-c2nsc(=O)o2)c(S(C)(=O)=O)s1	.	.	99	.
CCC(C(=O)NCc1ccco1)N(C(=O)CNS(=O)(=O)c1ccc(C)cc1)c1ccccc1F (configuration not stated)	.	.	/	.
CSc1cccc(N2CC(C(=O)Nc3cccc(S(=O)(=O)N4CCCC4)c3)CC2=O)c1 (configuration not stated)	/	.	.	.
NC(=O)c1cc(S(=O)(=O)Nc2ccccc2)cs1	.	.	.	.
O=C(/C=C/c1ccc(O)c(O)c1)OC(Cc1ccc(O)c(O)c1)C(=O)O (configuration not stated)	89	.	99	.

Assay outcomes from PubChem.
